A selection: hits, their analogues and other compounds. The true share with any hit is near 3.4%.
TEAD-YAP inh: TEAD-YAP interaction inhibition; HEK-TIYL cells, TEAD-Gal4/YAP UAS-luciferase luminescence; inhibition, % at 9.12 µM; AID 1259422; 640,000 tested, 1.4% active; in the data active means inhibition above about 32%;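 further: 0% = median of test compound wells and 100% = reference inhibitor wells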
GPR151 activ: activates the human receptor GPR151; PathHunter beta-arrestin GPR151 cells, luminescence; activation, % at 11.2 µM; 650,000 tested, 1% active; AID 1508602; in the data active means activation above about 4.9%;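 further: 0% = median of compound wells and 100% = cells with positive control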
FBW7 activator: human FBW7 E3 ligase activation, primary screen; 650,000 tested, 0.13% active; normalized activity (activation), % at 26.1 µM; AlphaScreen FBW7–phospho-cyclin E peptide binding, activator screen; Q969H0; in the data active means normalized activity above about 1.9%;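 further: purified mutant Fbw7 with reduced substrate affinity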
MITF primary: inhibitors of human MITF. inhibition, % at 2.6 µM. 650,000 tested, 0.91% active. AlphaScreen MITF homodimerization, bead proximity signal. AID 1259374. O75030; in the data active means inhibition above about 50%;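 further: 0% = vehicle wells with protein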
* = called active by the depositor.

For CCc1cc2c(SCC(=O)Nc3ccc(Br)cc3)ncnc2s1 the results were TEAD-YAP inh 10, GPR151 activ 0, FBW7 activator 0 and MITF primary -5.
`CCN1/C(=C/c2cccc[n+]2C)Sc2ccc(OC)cc21` gave TEAD-YAP inh 84*, GPR151 activ 0, FBW7 activator 0 and MITF primary 2.
`CC1CN(c2nc3c(c(=O)[nH]2)CCN(Cc2cc4c(cc2Cl)OCO4)C3)CC(C)O1` (centres undefined) gave TEAD-YAP inh 2, GPR151 activ 0, FBW7 activator 0 and MITF primary 5.
Screening NC(=O)c1ccccc1Nc1cc(NC(=O)Cc2ccc3c(c2)OCO3)ncc1C(F)(F)F returned TEAD-YAP inh 100*, GPR151 activ -1, FBW7 activator 1 and MITF primary 18.
`Cc1ccnc(NC(=O)CSc2nnc3c4ccccc4n(CCc4ccccc4)c3n2)c1` gave TEAD-YAP inh 35*, GPR151 activ -1, FBW7 activator 0 and MITF primary 3.
COc1cccc(/C=N/Nc2ncnc(N)c2[N+](=O)[O-])c1OC was read as TEAD-YAP inh 46*, GPR151 activ -6, FBW7 activator 0 and MITF primary 18.
Cc1c(O)ccc(C(=O)CN2CCN(c3ccccc3)CC2)c1O was read as TEAD-YAP inh -1, GPR151 activ 0, FBW7 activator 0 and MITF primary 8.
Screening CCC1=Nc2cc(C(=O)NCCCOC)ccc2Sc2ccccc21 returned TEAD-YAP inh 57*, GPR151 activ 1, FBW7 activator 0 and MITF primary 2.
For COc1ccc(-c2nc(NCc3nc4ccccc4[nH]3)c3ncn(C(C)C)c3n2)cc1 the results were TEAD-YAP inh 71*, GPR151 activ 0, FBW7 activator 0 and MITF primary 0.
`Cc1cc(O)cc(O)c1/C=N/NC(=O)c1ccc2c(c1)OCCO2` gave TEAD-YAP inh 56*, GPR151 activ -1, FBW7 activator 0 and MITF primary 9.
`CCOC(=O)c1[nH]c(C)c(CN(C2CCCCC2)S(C)(=O)=O)c1C` gave TEAD-YAP inh 52*, GPR151 activ 0, FBW7 activator 0 and MITF primary 5.
For O=C(CC(=O)N/N=C/c1ccc([N+](=O)[O-])cc1)N/N=C/c1ccc([N+](=O)[O-])cc1 the results were TEAD-YAP inh 4, GPR151 activ 0, FBW7 activator 0 and MITF primary -3.
COc1cc(C)c(/C=C2/C(=O)NC(=O)N(Cc3ccco3)C2=O)cc1C was read as TEAD-YAP inh -7, GPR151 activ 2, FBW7 activator 0 and MITF primary 52*.
For Cc1ccc(C)n1-c1ccccc1N the results were TEAD-YAP inh 51*, GPR151 activ 2, FBW7 activator 1 and MITF primary -7.
CC(NC(=O)CCn1cnc2c(cnn2-c2ccc(F)cc2)c1=O)c1ccccc1 (centres undefined) was read as TEAD-YAP inh 9, GPR151 activ 0, FBW7 activator 0 and MITF primary -9.
`Cc1cccc(NC(=O)C(CC(C)C)NS(=O)(=O)c2ccc3c(c2)oc(=O)n3C)c1C` (centres undefined) gave TEAD-YAP inh -2, GPR151 activ 0, FBW7 activator 0 and MITF primary 11.
Screening CC(=O)Nc1ccc(C2Nc3ccccc3NC3=C2C(=O)CC(C)(C)C3)cc1 (centres undefined) returned TEAD-YAP inh -2, GPR151 activ -1, FBW7 activator 0 and MITF primary 7.
COc1cccc(CC2=NOC(C(=O)NCc3cnc4ccccc4c3)C2)c1 (centres undefined) was read as TEAD-YAP inh 35*, GPR151 activ 1, FBW7 activator 0 and MITF primary 3.
For CCN(CCO)c1ccc(Nc2ncc(-c3ccccc3N(C)C)n3ccnc23)cc1 the results were TEAD-YAP inh -2, GPR151 activ 1, FBW7 activator 0 and MITF primary 15.
COc1ccc(OC)c(NS(=O)(=O)c2ccc(SC)cc2)c1 was read as TEAD-YAP inh 52*, GPR151 activ 1, FBW7 activator 0 and MITF primary 16.
`CC(=O)Nc1ccc(OCc2ccccc2Cl)cc1` gave TEAD-YAP inh 5, GPR151 activ -1, FBW7 activator 0 and MITF primary -7.
COc1ccc(OCC(O)Cn2c(C)nc3ccccc32)cc1 (centres undefined) was read as TEAD-YAP inh 44*, GPR151 activ 2, FBW7 activator 0 and MITF primary 3.
For COc1ccc(-c2cnc(NC3CC3)nc2)cc1 the results were TEAD-YAP inh 38*, GPR151 activ -8, FBW7 activator 0 and MITF primary 10.
COC(=O)c1ccc(N2CCOCC2)c(NS(=O)(=O)c2ccc(OC)cc2)c1 was read as TEAD-YAP inh 58*, GPR151 activ -1, FBW7 activator 0 and MITF primary 7.
For CCCNC(=O)N1CCC(Cc2cccc(C(F)(F)F)c2)(C(=O)OCC)CC1 the results were TEAD-YAP inh 1, GPR151 activ -1, FBW7 activator 0 and MITF primary 8.
For O=C(NCCc1ccc(O)cc1)c1cccc(N2CCN(c3ccccn3)CC2)n1 the results were TEAD-YAP inh 26, GPR151 activ -1, FBW7 activator 0 and MITF primary 5.
Cc1ccc(C(=O)NC(=S)Nc2c(C)n(C)n(-c3ccccc3)c2=O)cc1 was read as TEAD-YAP inh 8, GPR151 activ -1, FBW7 activator 0 and MITF primary 8.
`COc1ccc(C2CC(=O)C3=C(C2)NC(C)=C(C(=O)OC2CCCCC2)C3c2cccc(C)c2)cc1OC` (centres undefined) gave TEAD-YAP inh 46*, GPR151 activ 0, FBW7 activator 0 and MITF primary 7.
`COc1ccc(CCNc2nc(Nc3cccnc3)nc3nc[nH]c23)cc1` gave TEAD-YAP inh 41*, GPR151 activ -1, FBW7 activator 0 and MITF primary 14.
For Cc1cccc(-c2nnc(SCC(=O)Nc3ccccc3F)o2)c1 the results were TEAD-YAP inh 64*, GPR151 activ 0, FBW7 activator 0 and MITF primary -1.
`COc1cc([N+](=O)[O-])ccc1NC(=O)c1ccco1` gave TEAD-YAP inh -7, GPR151 activ -1, FBW7 activator 0 and MITF primary 12.
Screening O=C(NNC(=O)C1c2ccccc2Oc2ccccc21)Nc1ccc2c(c1)OCO2 returned TEAD-YAP inh 61*, GPR151 activ 2, FBW7 activator 0 and MITF primary -10.
For CCc1nn2cc(-c3ccccc3)nc2s1 the results were TEAD-YAP inh 74*, GPR151 activ -10, FBW7 activator 0 and MITF primary 10.

Compound activity as filed in PubChem BioAssay.
